RE007 growth inh – less growth of the S. pombe RE007 Vpr strain. S. pombe RE007 Vpr strain, BacTiter-Glo ATP luminescence, 24 h. Potency, µM (titrated, usually from 92.2 µM), without a hit: top-dose activity change, negative = less growth, most hits filed as inhibitors. hit rate 0.21% among 360,000. AID 651644; active means well fitted falling curve with a large enough effect; inconclusive means small, poorly fitted or top-dose-only effect; inactive means no such curve, though single readings can be large or run the other way; further: on the % scale 0 is the no-effect control and ±100 the full control effect; nearly all actives have a fitted effect of over 50% in size
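Fission yeast strain RE007, carrying one chromosomally integrated HIV-1 vpr copy, was seeded at OD 0.01 in PMG+AL medium with 23 nL pinned compound. After 24 h at 30 °C and 99% humidity, viability was read by BacTiter-Glo luminescence.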
NS1 inh – inhibitors of influenza NS1 protein function; Potency, µM (top dose mostly 46.1 µM), for the others: top-dose activity, positive = more growth; hit rate 0.4% among 270,000; AID 2326; calls by dose curve; further: actives are rising curves; nearly all actives have a fitted effect of over 50% in size
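Read-out: OD600 growth recovery of NS1-expressing budding yeast. Cells grown overnight at 30C in -URA glucose medium, washed, resuspended and diluted 1:100 in 2% galactose assay medium, pH 6.0. Same strain lacking NS1 served as positive control.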
Sm TGR block – S. mansoni TGR enzyme inhibition | hit rate 3% among 360,000 | AID 485364 | Q962Y6 | purified TGR, DTNB reduction, TNB absorbance 405 nm | Potency, µM (highest dose often 114 µM), inactives show top-dose activity change, negative = inhibition, hits mostly inhibitors; further: on the % scale 0 is the no-effect control and ±100 the full control effect; nearly all actives have a fitted effect of over 60% in size
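First, TGR (20 nM dispensed) and NADPH were mixed with compound. Second, a 15 min room-temperature incubation followed. Third, further NADPH and then DTNB were added to start the reaction. Finally, TNB absorbance was monitored kinetically.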
LmPK inhibitor – inhibitors of Leishmania mexicana pyruvate kinase. Q27686. purified LmPK, Kinase-Glo ATP luminescence, 1 h. Potency, µM (doses to about 57.5 µM), without a hit: at the highest dose activity change, negative = inhibition, actives largely listed as inhibitors. hit rate 0.37% among 290,000. AID 1721; further: on the % scale 0 is the no-effect control and ±100 the full control effect
Target sequence (Q27686 whole entry, looked up): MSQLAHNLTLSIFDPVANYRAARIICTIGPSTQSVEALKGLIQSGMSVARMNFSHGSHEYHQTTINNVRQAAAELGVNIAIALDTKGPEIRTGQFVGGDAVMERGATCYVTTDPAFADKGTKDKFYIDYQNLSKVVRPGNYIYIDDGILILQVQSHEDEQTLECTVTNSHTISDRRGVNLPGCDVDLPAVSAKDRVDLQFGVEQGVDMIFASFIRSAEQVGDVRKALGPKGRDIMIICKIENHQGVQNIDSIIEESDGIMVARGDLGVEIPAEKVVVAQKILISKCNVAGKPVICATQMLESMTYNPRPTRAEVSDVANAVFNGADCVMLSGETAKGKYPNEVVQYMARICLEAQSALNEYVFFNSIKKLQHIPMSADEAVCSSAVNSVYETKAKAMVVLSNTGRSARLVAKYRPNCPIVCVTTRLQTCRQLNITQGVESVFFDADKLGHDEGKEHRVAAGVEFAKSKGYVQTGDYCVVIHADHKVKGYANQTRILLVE
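ATP generated from ADP (0.1 mM) and PEP (0.5 mM) by 0.1 nM LmPK over 1 h at room temperature (pH 7.2 imidazole buffer) was detected by coupled luciferase luminescence. Values were normalized to uninhibited and no-enzyme wells.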
Giardia FBPA inh – inhibitors of Giardia lamblia fructose-1,6-bisphosphate aldolase; A8B2U2; purified Giardia FBPA; Potency, µM (highest dose often 59.6 µM), for the others: at the highest dose activity, negative = inhibition, actives largely listed as inhibitors; hit rate 0.71% among 290,000; further: on the % scale 0 is the no-effect control and ±100 the full control effect; nearly all actives have a fitted effect of over 55% in size
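Giardia FBPA (40 nM reagent) was preincubated 10 min at RT with compound (up to 57.5 uM final), then substrate plus GAPDH/TPI/NAD/arsenate coupling system with diaphorase/resazurin was added; resorufin fluorescence (525/598 nm) was read after 20 min.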
Tb PYK inh – T. brucei pyruvate kinase inhibition. Q57TT1. TbPYK enzyme, Kinase-Glo Plus ATP luminescence, 45 min. Potency, µM (doses to about 76.8 µM), inactives show at the top dose activity, negative = inhibition, usual class: inhibitors. hit rate 0.12% among 410,000. AID 624173; further: on the % scale 0 is the no-effect control and ±100 the full control effect; nearly all actives have a fitted effect of over 50% in size
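In this concentration-response screen, enzyme-free wells defined baseline while DMSO plates tracked drift. Each reaction combined TbPYK, substrate, compound and 130 uM ADP for 45 min at room temperature. Kinase-Glo Plus luminescence gave the signal.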
* marks the source's active call; other numbers are inactive results; ? = inconclusive; / = no result shown; [ ] = remark or other dose. Only some compounds are listed: those with a hit (about 3.5% of all), similar ones and a draw of the others. Unless noted, the call rests on the fitted dose curve; in most records, active means well fitted curve in the direction sought with a large enough effect; inconclusive means small, poorly fitted or top-dose-only effect, or another doubt; inactive means no such curve, though single readings can be large; an effect the other way counts as inactive or inconclusive. Potency means the concentration at half of the fitted maximal effect.

SMILES	RE007 growth inh	NS1 inh	Sm TGR block	LmPK inhibitor	Giardia FBPA inh	Tb PYK inh
COc1cccc(C(=O)CN2CCN(S(=O)(=O)c3ccc(Br)cc3)CC2)c1	8.1%	-0.9%	14.1µM*	6.6%	-8.8%	2.2%
CCOC(=O)/C=C/C(=O)Nc1ccc(S(=O)(=O)Nc2cc(C)on2)cc1	-10.4%	3.0%	11.2µM*	-1.5%	/	1.3%
COc1cc(/C=N/Nc2nn3cnnc3c3ccccc23)ccc1O	-14.6%	14.5%	5.5%	7.94µM*	?	-18.1%
O=C(CCl)Nc1nc(-c2ccco2)c(-c2ccco2)s1	6.4%	-27.9%	0.398µM*	2.7%	-27.0%	-15.6%
O=C(CSc1ccc(-c2ccco2)nn1)NCc1ccc(Cl)cc1	-9.5%	-5.1%	15.8µM*	-0.6%	-5.2%	-16.1%
Cc1c(N=Cc2ccc(Cl)o2)c(=O)n(-c2ccccc2)n1C	1.8%	-17.7%	22.4µM*	-2.4%	-12.9%	-6.4%
O=C(C=Cc1cccnc1)c1ccccc1	44.7µM*	/	/	/	/	-1.9%
CC(C)c1ccc(C2N=C(N)Nc3nc4ccccc4n32)cc1 (stereo not drawn)	/	/	7.1%	/	/	-3.3%
Cc1ccccc1Nc1oc(-c2ccccc2)nc1-c1cccc2ccccc12	/	/	/	/	-0.6%	/
CCc1nnc(SCc2nc(-c3ccccc3)oc2C)c2cc3sccc3n12	/	/	3.9%	/	/	5.2%
O=c1cc(-c2ccccc2)c2ccc3c(c2o1)CN(Cc1cccc(Cl)c1)CO3	/	/	6.8%	/	/	-8.2%
COc1ccc(C[C@H]2CN3C(=NC[C@H]3Cc3ccccc3)N2CCNC(=O)c2ccc(C)c(Br)c2)cc1	8.0%	4.0%	-21.8%	0.2%	-0.8%	-0.4%
Cc1cccc(CC2CC(=O)N(c3ncccn3)C2=O)c1 (stereo not drawn)	9.7%	-4.3%	-1.8%	-3.1%	-0.2%	2.1%
COc1ccc(CCNC(=O)CN(c2cc(OC)ccc2OC)S(=O)(=O)c2ccccc2)cc1	5.5%	-39.5%	0.1%	-2.3%	-4.5%	-5.4%
CC(C)(C)c1cc[n+](/C(C(=S)NC2CC2)=C(/[O-])c2ccc(Cl)s2)cc1	-3.7%	-1.3%	-20.9%	8.4%	6.29µM*	-2.5%
CC(C)(C)NC(=O)/C(=C/c1ccco1)c1ccccc1	-18.0%	-25.3%	?	0.8%	-1.4%	0.0%
COCCn1c(-c2ccc(C)cc2)nc2c(c(=O)c3ccccc3n2C)c1=O	-3.2%	/	/	/	/	3.0%
CC(C)=CCC/C(C)=C/CO/N=C1/C[C@@H](O)[C@@H](O)[C@@H]2[C@@H]3C(=O)N([C@@H](C)c4ccccc4)C(=O)[C@H]3CC[C@H]12	/	/	/	/	-0.8%[12.9 µM]	/
CN1CC[C@@]2(C)c3cc(O)ccc3N(C)[C@@H]12	-8.1%[18.4 µM]	/	/	/	4.46µM*	-21.3%
COc1ccc(C2=CSC3=C(C(=O)c4cccc(S(=O)(=O)N(C)C)c4)CCN23)cc1	-0.1%	16.2%	1µM*	-4.0%	0.8%	?
CCOC(=O)/C=C/C(=O)OCC(=O)Nc1ccc(OC)c(Cl)c1	-3.1%	-50.5%	17.8µM*	-0.2%	1.8%	-2.3%
CCCC[C@@H]1C[C@H]1[C@@H](NP(=O)(c1ccccc1)c1ccccc1)c1ccccc1OC	/	/	/	/	0.5%	/
COc1cc(CNc2ccc3c(c2)CCC3)cc(OC)c1O	12.8%	8.5%	0.316µM*	-0.6%	?	-3.6%
Cc1cc(NS(=O)(=O)c2ccc(NC(NC(=O)C(C(F)(F)F)C(F)(F)F)(C(F)(F)F)C(F)(F)F)cc2)no1	-1.1%	16.6%	12.6µM*	1.6%	-7.0%	-7.0%
c1ccc2c(c1)Cn1c-2nc2ccccc21	?	-103.0%	-0.8%	14.1µM*	-15.0%	?
SMILES	RE007 growth inh	NS1 inh	Sm TGR block	LmPK inhibitor	Giardia FBPA inh	Tb PYK inh
COc1ccc(CCN2C(=O)N(c3ccc(C)cc3)C(=O)C2CC(=O)Nc2ccc(F)cc2)cc1 (stereo not drawn)	/	/	-1.0%	/	/	-8.1%
O=C(/C=C/c1ccc2ccccc2n1)c1cc(Cl)ccc1O	15.9%	10.7%	25.1µM*	3.7%	-12.7%	-3.7%
CCC(=O)O[C@@H]1CC(=O)O[C@H](C)CC=CC=C[C@@H](O)[C@H](C)C[C@H](CC=O)[C@H](O[C@H]2O[C@H](C)[C@@H](O[C@H]3C[C@@](C)(O)[C@@H](OC(=O)CC)[C@H](C)O3)[C@H](N(C)C)[C@H]2O)[C@H]1OC	/	-32.6%	25.1µM*	2.4%	-3.3%	/
Cc1nn2c3c(cnc2c1-c1ccccc1)C(=O)CC(c1ccco1)C3 (stereo not drawn)	-2.0%	0.9%	35.5µM*	4.2%	-9.4%	-1.4%
COc1ccc(Nc2nc3ccc(Cl)cc3n3nnnc23)cc1OC	/	/	2.5%	/	/	-7.3%
COc1cc(/C=N/n2c(-c3ccccc3)n[nH]c2=S)ccc1O	-6.6%	20.8%	4.3%	?	?	6.31µM*
Cc1scc(-c2n[nH]c(=S)n2Cc2ccccc2)c1C	-7.9%	-10.3%	-14.0%	?	13.7%	3.16µM*
O=C(Nc1ccc(Br)cc1)c1ccccc1CC[N+](=O)[O-]	-13.5%	-6.4%	-6.4%	5.3%	-5.8%	2.0%
CCN(C(=O)COC(=O)/C=C/c1ccco1)c1c(N)n(Cc2ccccc2)c(=O)[nH]c1=O	-1.9%	/	20µM*	/	/	0.9%
O=C(O)c1nccnc1C(=O)Nc1ccc(S(=O)(=O)N2CCOCC2)cc1	-17.7%	-1.5%	25.1µM*	0.0%	-16.6%	3.0%
COCCCNC(=O)c1ccc(C2SCC(=O)N2Cc2ccco2)cc1 (stereo not drawn)	0.7%	/	?	1.9%	5.7%	-3.4%
Cc1cc(C)cc(NC(=O)c2ccccc2CC[N+](=O)[O-])c1	-13.7%	19.2%	39.8µM*	3.5%	2.2%	-3.2%
CCc1ccccc1NC(=S)NN	/	/	3.1%	-4.1%	15.8µM*	/
Brc1ccc(-c2nc(-c3ccccn3)no2)o1	?	-74.1%	0.2%	31.6µM*	7.4%	-13.0%
CC1(C)Cc2c(sc3c2c2ncnn2c2nnc(SCC(=O)NCc4ccco4)n32)CO1	9.6%	13.1%	-2.0%[11.4 µM]	13.7%	3.2%	1.9%

High-throughput results: PubChem BioAssay, National Center for Advancing Translational Sciences (NCATS)
